# The list is not random: actives were taken first. Their share in the collection is about 1.2%.
# RGS7-Gao = RGS7-Galphao binding modulators, primary screen, biochemical, multiplexed bead flow cytometry | actives lie on both sides | binding response (% of control), % at 10 µM | Guanine nucleotide-binding protein G(o) subunit alpha (Homo sapiens), P09471 | 220,000 compounds, 0.35% hits | AID 1439, 2008; in the data active = binding response below about 49% or above about 150%; inconclusive = no clear call, values can overlap the other calls; inactive = in between;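 note: fluorescent Galphao held in activated GDP-AlF4 state binding bead-coupled RGS7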
# Avidin bead fluor = green autofluorescence of compounds with avidin beads – biophysical, 488/530 nm, flow cytometry, artefact control, profiling panel; compound fluorescence 488/530 nm; hits give high values; fluorescence (KMESF) at 10 µM; 220,000 compounds, 0.38% hits; AID 1775, 2009; in the data active = fluorescence above about 47
# GSH bead fluor = compound fluorescence on glutathione beads, profiling panel, artefact control, biophysical, 488/530 nm, flow cytometry; GSH beads flow cytometry, compound fluorescence 488/530 nm; hits give high values; fluorescence (KMESF) at 10 µM; 190,000 compounds, 0.25% hits; AID 1776, 2009; in the data active = fluorescence above about 89;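 note: glutathione beads carrying GST-tagged Bcl family fusion proteins plus one bare bead set; values are compound well signal with DMSO vehicle wells as background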
# RGS4-Gao reg = modulators of RGS4 binding to Galphao, primary screen, biochemical, multiplexed bead flow cytometry. binding response (% of control), % at 10 µM. Guanine nucleotide-binding protein G(o) subunit alpha (Homo sapiens), P09471. AID 1415, 2008. actives lie on both sides. 220,000 compounds, 0.33% hits; in the data active = binding response below about 49% or above about 150%; inactive = in between;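 note: fluorescent Galphao activated with aluminum fluoride binding bead-coupled RGS4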
# RGS8-Gao reg = RGS8-Galphao binding modulators, primary screen, biochemical, multiplexed bead flow cytometry; AID 1423, 2008; actives lie on both sides; response (percent of control binding), % at 10 µM; 220,000 compounds, 0.34% hits; in the data active = response below about 60% or above about 140%; inactive = in between;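 note: Galphao activated as the GDP aluminium fluoride complex binding bead-coupled RGS8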
# RGS16-Gao HTS = modulators of RGS16 binding to Galphao, primary screen, biochemical, human proteins, multiplexed bead flow cytometry | Regulator of G-protein signaling 16 (Homo sapiens) + Guanine nucleotide-binding protein … | bead-based flow cytometry RGS16-Galphao binding, fluorescence; actives lie on both sides | binding response (% of control), % at 10 µM | 220,000 compounds, 0.38% hits | AID 1441, 2008; call rule not given here;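 note: Galphao activated by GDP with aluminum fluoride before binding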
# Target sequence (O15492 whole entry, looked up): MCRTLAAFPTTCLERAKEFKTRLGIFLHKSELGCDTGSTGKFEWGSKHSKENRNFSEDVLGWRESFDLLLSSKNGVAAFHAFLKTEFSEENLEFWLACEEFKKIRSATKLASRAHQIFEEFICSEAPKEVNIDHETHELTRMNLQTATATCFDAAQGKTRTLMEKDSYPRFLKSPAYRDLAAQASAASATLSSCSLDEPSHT
# Target sequence (P09471 whole entry, looked up): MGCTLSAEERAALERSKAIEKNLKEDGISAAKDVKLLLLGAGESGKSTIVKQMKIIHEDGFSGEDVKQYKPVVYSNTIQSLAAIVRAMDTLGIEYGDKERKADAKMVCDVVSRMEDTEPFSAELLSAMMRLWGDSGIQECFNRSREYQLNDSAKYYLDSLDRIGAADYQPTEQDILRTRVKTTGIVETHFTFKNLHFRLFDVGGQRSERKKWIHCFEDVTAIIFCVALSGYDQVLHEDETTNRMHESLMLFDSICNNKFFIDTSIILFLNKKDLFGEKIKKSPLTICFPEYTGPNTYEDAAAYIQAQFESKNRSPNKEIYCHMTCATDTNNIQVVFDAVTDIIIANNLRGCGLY
# * marks the source's active call; other numbers are inactive results; ? = inconclusive; nt = not tested or not shown; [ ] = dose if it differs, or a comment.
SMILES,RGS7-Gao,Avidin bead fluor,GSH bead fluor,RGS4-Gao reg,RGS8-Gao reg,RGS16-Gao HTS
O=C(CSCc1ccc(Cl)cc1)c1ccco1,106,7,260*,108,104,108
CCOc1cc(/C=N\Nc2ccc([N+](=O)[O-])cc2)ccc1OCC(=O)Nc1ccc(C)c(C)c1,95,32,16,94,98,93
Brc1ccccc1-c1nnc(CSc2nnc3sc4ccccc4n23)o1,99,8,257*,100,102,103
COc1ccc2ccccc2c1CN1CCCC(CO)C1 (stereo not drawn),113,57*,18,101,100,102
Clc1ccc(CO/N=C/c2c(-c3ccccc3)nc3n2CCS3)c(Cl)c1,95,11,15,96,98,74
CCCOC(=O)c1ccc(NC(=O)Oc2ccccc2)cc1,97,37,12,96,99,97
Cc1ccc(NC(=O)Nc2ccc(F)cc2F)c(OC(F)F)c1,101,9,25,101,104,108
O=C(NC1CCCCC1)C(=S)NC1CCCCC1,?,9,16,100,99,100
CCc1ccccc1NC1c2ccccc2C(=O)N1Cc1ccco1 (stereo not drawn),99,6,26,98,96,97
CCc1nnc(NC(=O)CSc2nnc(CCc3nc4ccccc4[nH]3)n2C)s1,99,7,286*,99,99,103
N#CC1=C(N)Oc2n[nH]c(-c3cccs3)c2C1c1ccccc1C(=O)O (stereo not drawn),104,9,19,105,101,102
O=C(CSc1n[nH]c(=O)[nH]c1=O)N/N=C/c1ccccc1,94,10,215*,93,109,131
CCCCN(CCCC)CCCNC(=O)c1ccc2nc(-c3ccccc3NC(C)=O)c(=O)[nH]c2c1,101,11,11,100,101,100
O=C(Nc1ccc(Cl)cc1Cl)C1=Cc2ccccc2OC1,84,9,14,92,93,91
COCCCn1c(SCC(=O)Nc2ccc(C(C)=O)cc2)nc2ccccc2c1=O,99,7,259*,94,100,92
CC(C)CC(NC(=O)C(CC(C)C)NC(=O)OC(C)(C)C)C(N)=O (stereo not drawn),107,26,44,114,101,105
CCOC(=O)c1c(NC(=O)N/N=C/c2ccccc2OCC)sc(C(C)=O)c1C,90,5,447*,90,85,27
CN1CCN(c2oc(-c3ccc([N+](=O)[O-])cc3)nc2C#N)CC1,?,8,nt,101,102,100
CN1CCN(c2ccc(Cl)cc2NC(=O)c2nn(-c3ccccc3)c(=O)c3ccccc23)CC1,95,12,92*,104,102,104
Cc1cccc(NC(=O)CSc2nnc(-c3ccc(S(=O)(=O)N4CCOCC4)cc3)n2C)c1,116,68*,12,105,101,103
CC(=O)/C(CN1CCCCC1)=N\O,136,85*,13,110,101,103
NCC12CC3CC(CC(O)(C3)C1)C2,101,7,262*,103,103,102
O=S(=O)(/N=C(/Nc1ccc(Cl)c(S(=O)(=O)Nc2ccccc2Cl)c1)c1ccc(F)cc1)c1ccccc1,109,8,16,102,99,97
CCOC(=O)CNC(=O)c1sc2nc(C)cc(C)c2c1N,102,9,11,100,101,102
COc1ccc(Br)cc1CN(C)CC(=O)NCCc1ccccc1,96,6,23,98,105,111
SMILES,RGS7-Gao,Avidin bead fluor,GSH bead fluor,RGS4-Gao reg,RGS8-Gao reg,RGS16-Gao HTS
Cc1ccc(Nc2c(-c3ccc(N(C)C)cc3)nc3ncccn23)cc1,?,14,nt,96,97,92
Cc1c(C(=O)OC(C)C)sc(NC(=O)C2CCCO2)c1C(=O)OC(C)C (stereo not drawn),94,4,93*,97,96,81
CC[n+]1c(S(=O)(=O)[O-])ccc2ccc(C)cc21,95,12,29,99,98,100
Cc1ccc(C)c(C(=O)COC(=O)c2cc(Cl)nc3ccccc23)c1,95,1,5,96,96,91
CCOC(=O)C(NC(=O)CC)(Nc1nc2c(s1)CCCC2)C(F)(F)F (stereo not drawn),107,7,156*,116,106,111
Cc1cc(C)n2nc(C(=O)OCCOc3cccc(Br)c3)nc2n1,102,8,253*,103,102,103
Cc1nc(SCn2nnc3ccccc3c2=O)nc(C)c1C,102,8,258*,100,100,102
CCOc1ccc(NC(=S)Nc2ccc(OC(F)(F)F)cc2)cc1,98,5,146*,98,101,100
OC(COc1ccc(-c2ccccc2)cc1)CN1CCOCC1 (stereo not drawn),104,13,28,104,101,102
COc1ccc(C2/C(=C(\O)c3ccc4c(c3)OCCO4)C(=O)C(=O)N2Cc2ccco2)c(OC)c1 (stereo not drawn),112,8,122*,117,106,113
O=C(CSc1nnc(COc2cccc3cccnc23)o1)N1CCN(C(=O)c2ccco2)CC1,112,6,136*,117,108,108
Cn1c(=O)c2c(ncn2CC(=O)Nc2ccc(Cl)cc2Cl)n(C)c1=O,101,17,33,104,105,104
Cc1ccc(-c2nc3ccccc3c(=O)n2NC(=O)COc2ccccc2)cc1,91,15,231*,95,95,97
Cc1ccc2c(CSc3nnc(C4CC4)n3N)cc(=O)oc2c1,101,9,262*,101,99,102
O=C(c1cnn2c(C(F)(F)F)cc(-c3cccs3)nc12)N1CCN(C(c2ccccc2)c2ccccc2)CC1,97,5,126*,97,103,108
CNC(=S)N1N=C(c2ccc(Br)cc2)CC1c1ccc(Br)cc1 (stereo not drawn),104,48*,23,98,97,93
CCN1/C(=C/c2ccc3cc(C)ccc3[n+]2CC)Sc2ccccc21,225*[activator],11,7,169*[activator],110,110
Cc1ccc(OCCCCn2c(CO)nc3ccccc32)cc1,101,12,10,100,101,103
CCOc1ccccc1N1C(=O)CC(Nc2ccc(N3CCOCC3)cc2)C1=O (stereo not drawn),79,1,245*,64,79,-173
CCOc1ccc(-c2nnc(-c3ccccc3)o2)cc1,94,5,16,96,99,95
Cc1ccnc2nc(C(=O)NC3=NCCS3)nn12,104,26,11,107,105,110
